Assay results as given in PubChem BioAssay AID1159580 (chemical genetic matrix, 2015).
In all, about 5,500 compounds went through this assay and about 2,000 (36%) were called active. About 18% were inconclusive and are not listed. The list shows a part of the results. A number with no mark means an inactive call. Cut-off read from the data, not from the text of the source: active = normalized growth mostly below about 0.91 (no sharp cut-off); inconclusive = no clear call, values can overlap the other calls; inactive = mostly above about 0.92.

Experiment: chemical genetic growth profiling, strain panel (AID 1159580);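 note: tested at 20 µM; growth read once vehicle control cultures reached saturation at 30 °C; 1 = growth at the plate median or of vehicle wells; lower values mean less growth of the strain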
Settings: growth OD

## CC1=NN(c2ccccc2)C(=O)C1
S. cerevisiae deletion strains, locus YJR075W, strain HOC1, hits give low values
  normalized growth: 0.979
S. cerevisiae deletion strains, locus YKL009W, strain mrt4, hits give low values
  normalized growth: 0.991
S. cerevisiae deletion strains, locus YKL068W, hits give low values
  normalized growth: 0.98
S. cerevisiae deletion strains, locus YKL085W, strain MDH1 (second series), hits give low values
  normalized growth: 0.963
S. cerevisiae deletion strains, locus YKL085W, strain MDH1, hits give low values
  normalized growth: 0.963
S. cerevisiae deletion strains, locus YKL160W, strain elf1, hits give low values
  normalized growth: 0.951
S. cerevisiae deletion strains, locus YKL190W, strain CNB1, hits give low values
  normalized growth: 0.994
S. cerevisiae deletion strains, locus YKR001C, strain vps1, hits give low values
  normalized growth: 0.961
S. cerevisiae deletion strains, locus YKR026C, strain gcn3, hits give low values
  normalized growth: 0.994
S. cerevisiae deletion strains, locus YKR091W, strain srl3, hits give low values
  normalized growth: 0.986
S. cerevisiae deletion strains, locus YLL001W, strain dnm1, hits give low values
  normalized growth: 0.951
S. cerevisiae deletion strains, locus YLL026W, hits give low values
  normalized growth: 0.984
S. cerevisiae deletion strains, locus YLL041C, strain sdh2, hits give low values
  normalized growth: 0.99
S. cerevisiae deletion strains, locus YLR027C, strain aat2, hits give low values
  normalized growth: 0.994
S. cerevisiae deletion strains, locus YLR039C, strain RIC1, hits give low values
  normalized growth: 0.782
S. cerevisiae deletion strains, locus YLR058C, strain SHM2, hits give low values
  normalized growth: 0.965
S. cerevisiae deletion strains, locus YLR102C, strain apc9, hits give low values
  normalized growth: 1
S. cerevisiae deletion strains, locus YLR221C, strain rsa3, hits give low values
  normalized growth: 0.961
S. cerevisiae deletion strains, locus YLR258W, strain gsy2, hits give low values
  normalized growth: 0.957
S. cerevisiae deletion strains, locus YLR262C, strain YPT6 (second series), hits give low values
  normalized growth: 0.915
S. cerevisiae deletion strains, locus YLR262C, strain YPT6, hits give low values
  normalized growth: 0.725
S. cerevisiae deletion strains, locus YLR268W, strain sec22, hits give low values
  normalized growth: 0.908
S. cerevisiae deletion strains, locus YLR320W, strain mms22, hits give low values
  normalized growth: 0.962
S. cerevisiae deletion strains, locus YLR330W, strain CHS5, hits give low values
  normalized growth: 0.988
S. cerevisiae deletion strains, locus YLR342W, strain FKS1 (second series), hits give low values
  normalized growth: 0.832
S. cerevisiae deletion strains, locus YLR342W, strain FKS1, hits give low values
  normalized growth: 0.987
S. cerevisiae deletion strains, locus YLR357W, strain rsc2, hits give low values
  normalized growth: 1
S. cerevisiae deletion strains, locus YLR370C, strain arc18, hits give low values
  normalized growth: 0.987
S. cerevisiae deletion strains, locus YLR371W, strain rom2, hits give low values
  normalized growth: 0.913
S. cerevisiae deletion strains, locus YLR384C, strain iki3, hits give low values
  normalized growth: 0.982
S. cerevisiae deletion strains, locus YLR418C, strain cdc73, hits give low values
  normalized growth: 0.78 (active)
S. cerevisiae deletion strains, locus YML016C, strain PPZ1, hits give low values
  normalized growth: 0.979
S. cerevisiae deletion strains, locus YML032C, strain rad52, hits give low values
  normalized growth: 0.922
S. cerevisiae deletion strains, locus YML120C, strain ndi1, hits give low values
  normalized growth: 0.974
S. cerevisiae deletion strains, locus YML124C, strain tub3, hits give low values
  normalized growth: 0.984
S. cerevisiae deletion strains, locus YMR058W, strain fet3, hits give low values
  normalized growth: 0.922
S. cerevisiae deletion strains, locus YMR078C, strain ctf18, hits give low values
  normalized growth: 0.969
S. cerevisiae deletion strains, locus YMR125W, strain sto1, hits give low values
  normalized growth: 0.998
S. cerevisiae deletion strains, locus YMR129W, hits give low values
  normalized growth: 0.996
S. cerevisiae deletion strains, locus YMR205C, strain PFK2, hits give low values
  normalized growth: 0.958
S. cerevisiae deletion strains, locus YMR223W, strain ubp8, hits give low values
  normalized growth: 0.925
S. cerevisiae deletion strains, locus YMR231W, strain pep5, hits give low values
  normalized growth: 0.984
S. cerevisiae deletion strains, locus YMR263W, strain SAP30, hits give low values
  normalized growth: 0.97
S. cerevisiae deletion strains, locus YMR307W, strain GAS1, hits give low values
  normalized growth: 0.7
S. cerevisiae deletion strains, locus YNL067W, strain RPL9B, hits give low values
  normalized growth: 0.992
S. cerevisiae deletion strains, locus YNL071W, strain lat1, hits give low values
  normalized growth: 0.922
S. cerevisiae deletion strains, locus YNL128W, strain TEP1, hits give low values
  normalized growth: 0.969
S. cerevisiae deletion strains, locus YNL209W, strain ssb2, hits give low values
  normalized growth: 0.993
S. cerevisiae deletion strains, locus YNL233W, strain BNI4, hits give low values
  normalized growth: 0.993
S. cerevisiae deletion strains, locus YNL248C, strain rpa49, hits give low values
  normalized growth: 0.973
S. cerevisiae deletion strains, locus YNL250W, strain rad50, hits give low values
  normalized growth: 0.957
S. cerevisiae deletion strains, locus YNL271C, strain bni1, hits give low values
  normalized growth: 0.925
S. cerevisiae deletion strains, locus YNL298W, strain CLA4, hits give low values
  normalized growth: 0.951
S. cerevisiae deletion strains, locus YNL307C, strain MCK1, hits give low values
  normalized growth: 0.796 (active)
S. cerevisiae deletion strains, locus YNL322C, strain KRE1 (second series), hits give low values
  normalized growth: 0.977
S. cerevisiae deletion strains, locus YNL322C, strain KRE1, hits give low values
  normalized growth: 0.985
S. cerevisiae deletion strains, locus YNR049C, strain mso1, hits give low values
  normalized growth: 0.992
S. cerevisiae deletion strains, locus YNR052C, strain pop2, hits give low values
  normalized growth: 0.942
S. cerevisiae deletion strains, locus YOL006C, strain TOP1, hits give low values
  normalized growth: 0.997
S. cerevisiae deletion strains, locus YOL012C, strain htz1
  normalized growth: 0.753
S. cerevisiae deletion strains, locus YOL147C, strain pex11, hits give low values
  normalized growth: 0.979
S. cerevisiae deletion strains, locus YOR001W, strain rrp6, hits give low values
  normalized growth: 0.972
S. cerevisiae deletion strains, locus YOR061W, strain CKA2, hits give low values
  normalized growth: 0.98
S. cerevisiae deletion strains, locus YOR069W, strain VPS5, hits give low values
  normalized growth: 0.982
S. cerevisiae deletion strains, locus YOR070C, strain gyp1, hits give low values
  normalized growth: 0.995
S. cerevisiae deletion strains, locus YOR080W, strain dia2, hits give low values
  normalized growth: 0.97
S. cerevisiae deletion strains, locus YOR083W, strain WHI5, hits give low values
  normalized growth: 0.939
S. cerevisiae deletion strains, locus YOR106W, strain vam3, hits give low values
  normalized growth: 0.959
S. cerevisiae deletion strains, locus YOR136W, strain idh2, hits give low values
  normalized growth: 0.966
S. cerevisiae deletion strains, locus YOR144C, strain elg1, hits give low values
  normalized growth: 0.988
S. cerevisiae deletion strains, locus YOR184W, strain ser1, hits give low values
  normalized growth: 0.927
S. cerevisiae deletion strains, locus YOR265W, strain rbl2, hits give low values
  normalized growth: 0.988
S. cerevisiae deletion strains, locus YOR270C, strain vph1, hits give low values
  normalized growth: 1.03
S. cerevisiae deletion strains, locus YOR290C, strain snf2, hits give low values
  normalized growth: 0.938
S. cerevisiae deletion strains, locus YOR316C, strain cot1, hits give low values
  normalized growth: 0.984
S. cerevisiae deletion strains, locus YPL051W, strain arl3, hits give low values
  normalized growth: 0.954
S. cerevisiae deletion strains, locus YPL078C, strain atp4, hits give low values
  normalized growth: 0.971
S. cerevisiae deletion strains, locus YPL106C, strain sse1, hits give low values
  normalized growth: 1.01
S. cerevisiae deletion strains, locus YPL240C, strain hsp82, hits give low values
  normalized growth: 0.987
S. cerevisiae deletion strains, locus YPL241C, strain CIN2, hits give low values
  normalized growth: 0.986
S. cerevisiae deletion strains, locus YPR119W, strain clb2, hits give low values
  normalized growth: 0.987
S. cerevisiae deletion strains, locus YPR141C, strain kar3, hits give low values
  normalized growth: 0.947
S. cerevisiae deletion strains, locus YPR163C, strain tif3, hits give low values
  normalized growth: 0.968
S. cerevisiae deletion strains, locus YPR167C, strain met16, hits give low values
  normalized growth: 0.969
S. cerevisiae deletion strains, strain wtn01, hits give low values
  normalized growth: 0.928
S. cerevisiae strains, strain wild type, hits give low values
  normalized growth: 0.98
